USP10 inh – inhibitors of human USP10 deubiquitinase. Ubiquitin carboxyl-terminal hydrolase 10 (Homo sapiens), Q14694. purified USP10, Ub-rhodamine fluorescence, 60 min. inhibition, % at 20 µM. hit rate 1.1% among 47,000. AID 1645856, 2021
UCHL1 inh – inhibitors of human UCHL1 deubiquitinase | Ubiquitin carboxyl-terminal hydrolase isozyme L1 (Homo sapiens), P09936 | purified UCHL1, Ub-rhodamine cleavage fluorescence | inhibition, % at 20 µM | hit rate 0.2% among 47,000 | AID 1645859, 2021
USP7 inh – inhibitors of human USP7 deubiquitinase; hit rate 0.3% among 47,000; Ubiquitin carboxyl-terminal hydrolase 7 (Homo sapiens), Q93009; AID 1645854, 2021; inhibition, % at 20 µM; purified USP7, Ub-rhodamine cleavage fluorescence
USP30 inh – inhibitors of human USP30 deubiquitinase | purified USP30, Ub-rhodamine cleavage fluorescence | inhibition, % at 25 µM | hit rate 5.3% among 47,000
USP17 block – inhibitors of human USP17 deubiquitinase; purified USP17, Ub-rhodamine cleavage fluorescence, 3 h; inhibition, % at 50 µM; hit rate 6.5% among 47,000; AID 1645855, 2021
USP8 inh – inhibitors of human USP8 deubiquitinase; inhibition, % at 20 µM; purified USP8, Ub-rhodamine cleavage fluorescence, 30 min; hit rate 4.2% among 47,000
Large screens that a line does not name were inactive. A selection: hits, their analogues and other compounds. The true share with any hit is near 13%. No stated cut-off is given here; in the data, active means inhibition above about 30%; inactive means the rest.

O=C(c1cc(-c2ccc(Cl)cc2)n[nH]1)N1CCN(C(=O)c2ccco2)CC1	USP17 block 70
CCc1csc(-c2cn(CC(=O)Nc3cccc(C)c3C)cn2)n1	USP30 inh 57.8, USP17 block 50.9
COc1ccc(CCNC(=O)CCn2c(=O)c3ccccc3n(Cc3ccccc3C#N)c2=O)cc1OC	none
Cc1ccc2nnc(-c3ccccc3)c(C(=O)N3CCN(c4ccccn4)CC3)c2c1	USP17 block 50.3
CS(=O)(=O)N1CC=C[C@@H]1C(=O)NCc1ccc(F)cc1	none
CN1CC(=O)N(C2CCCNC2)Cc2c(NC3Cc4ccccc4C3)ncnc21 (configuration not stated)	USP8 inh 68
O=C(CSc1ccc(Cl)cc1)Nc1ccc(Cl)cn1	none
COc1cc2c(cc1NC(=O)c1ccc(-n3cnnn3)cc1)oc1ccccc12	USP17 block 53
COc1ccc(-n2c(SCC(=O)Nc3cc(Cl)ccc3C(=O)O)nc3ccccc3c2=O)cc1Cl	USP10 inh 59, USP7 inh 35, USP17 block 93, USP8 inh 39 (no result: USP30 inh)
O=C1COC2(CCN(C(=O)N3CCCC3)CC2)CN1Cc1ccccc1	USP30 inh 34
CCOc1cc(CCC(=O)N2CCC([C@@H]3C[C@H](C(F)F)n4nc(C)cc4N3)CC2)on1	none
O[C@H]1[C@H](NCC2CCCC2)[C@@H](c2ccncc2)C[C@H]1O	none
Cc1ccc(CNC(=O)Cn2c(-c3ccccc3)nc(C)cc2=O)cc1	none
COc1ccc(Cc2nnc(Nc3ccc(Cl)cc3)[nH]c2=O)cc1	none
CCc1nc2c3cnn(-c4ccc(C)c(C)c4)c3ncn2n1	none
Cc1c(CC(=O)N2CCN(c3ccccn3)CC2)c(=O)oc2cc(O)ccc12	none
O=C(O)CCc1nc2cc(C(F)(F)F)ccc2n(Cc2ccccc2)c1=O	USP17 block 41
Cc1cccc(NC(=O)C2c3c(ncn3C)CCN2C(=O)c2cccnc2)c1 (configuration not stated)	none
CCc1ccc(NC(=O)C(C)Nc2ccccc2NCCc2ccccc2)cc1 (configuration not stated)	USP8 inh 64
CCC(=O)c1ccc(OCC(=O)Nc2ccc(C#N)cc2)cc1	USP17 block 47
COc1ccc(-c2c3c(=O)n(C)c(=O)n(C)c3cn2CCO)cc1	none (no result: USP30 inh)
Cc1c(Cl)cccc1NC(=O)c1[nH]nc2c1COc1ccccc1-2	USP8 inh 35.4
O=C(CN1CCCCC1)Nc1nc(-c2ccc3c(c2)CCN3C(=O)C2CC2)cs1	USP17 block 31
O=c1[nH]/c(=C\c2ccccc2)c(=O)[nH]/c1=C\c1ccccc1	none
CC1Cc2ccccc2N1S(=O)(=O)c1cccc(C(=O)OCC(=O)Nc2ccc3c(c2)OCO3)c1 (configuration not stated)	USP8 inh 37
CCOc1ccc(-n2c(C)cc(/C=C(\C#N)c3nc4ccccc4[nH]3)c2C)cc1	none
COc1ccccc1CNC(=O)c1[nH]nc2c1CCc1ccccc1-2	none
O=C1COC2(CCN(c3ncc(F)cn3)CC2)CN1Cc1ccccc1	none
Cc1nc(C2COCCN2C(=O)c2cc(C(C)(C)C)[nH]n2)cc(=O)[nH]1 (configuration not stated)	UCHL1 inh 37
CCOc1ccccc1C1CC(=O)Nc2ccc3ccccc3c21 (configuration not stated)	UCHL1 inh 89.0
COc1cnc(CSc2ncccn2)cc1OCC(=O)Nc1c(C)cc(C)cc1C	none
Cc1c(C(=O)N(C)c2nc3c(s2)CCc2occc2-3)oc2ccccc12	USP30 inh 66, USP17 block 79, USP8 inh 48
O=C(CNC(=O)c1cccc(F)c1)Nc1nc2ccccc2[nH]1	USP30 inh 39, USP17 block 64
Cn1c(CCC(=O)Nc2ccc3c(c2)CCC3)nc2cc(S(=O)(=O)N3CCOCC3)ccc21	USP30 inh 33, USP17 block 48
O=C(NCc1ccccc1)C(Cc1ccccc1)NS(=O)(=O)c1ccc2c(c1)OCCO2 (configuration not stated)	USP30 inh 52, USP17 block 86, USP8 inh 31
CCN(CC)C(=O)[C@@]1(c2ccccc2)C[C@H]1COc1ccc(C)cc1	USP17 block 30
Cn1c(=O)[nH]c(=O)c2c1nc(N1CCN(C(c3ccccc3)c3ccccc3)CC1)n2CCSc1ncccn1	USP30 inh 30
